Shown are actives, neighbours in structure and some others; about 7.5% of the full set was active somewhere.
FLuc modulator = inhibits or activates purified firefly luciferase, miR-21 counter-screen; P08659; purified FLuc, Km substrates, luminescence inhibition; Potency, µM (top dose mostly 57.5 µM), inactives show top-dose activity change, negative = inhibition, usual class: inhibitors; 360,000 compounds, 6.9% hits;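 also: plate controls were vehicle for no effect and reference inhibitor for full effect; nearly all actives have a fitted effect of over 55% in size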
Target sequence (P08659 whole entry, looked up): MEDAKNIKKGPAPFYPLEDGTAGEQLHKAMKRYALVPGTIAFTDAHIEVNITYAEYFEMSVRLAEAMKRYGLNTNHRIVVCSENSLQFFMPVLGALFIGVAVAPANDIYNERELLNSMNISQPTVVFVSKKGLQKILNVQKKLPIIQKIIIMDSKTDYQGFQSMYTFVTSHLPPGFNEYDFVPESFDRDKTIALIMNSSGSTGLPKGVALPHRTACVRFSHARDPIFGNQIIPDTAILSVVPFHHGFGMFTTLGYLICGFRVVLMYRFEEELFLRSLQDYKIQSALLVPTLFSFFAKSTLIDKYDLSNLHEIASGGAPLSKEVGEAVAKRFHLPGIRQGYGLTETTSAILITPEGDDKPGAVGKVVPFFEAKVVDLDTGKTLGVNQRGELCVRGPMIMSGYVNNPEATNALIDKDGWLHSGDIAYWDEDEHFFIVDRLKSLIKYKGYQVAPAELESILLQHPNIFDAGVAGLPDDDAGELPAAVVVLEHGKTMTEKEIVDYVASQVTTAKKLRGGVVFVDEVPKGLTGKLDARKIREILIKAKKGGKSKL
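Purified P. pyralis luciferase, 10 nM final, with Km-level 10 uM D-luciferin and 10 uM ATP in 50 mM Tris acetate pH 7.5, 10 mM Mg acetate, 0.01% Tween-20, 0.05% BSA; 6-point qHTS titration about 60 µM downward; luminescence read.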
SMN2 splice enh = SMN2 splice variant enhancement; HEK293 SMN2-luciferase splicing reporter, luminescence, 30-36 h; Potency, µM (top dose mostly 46.1 µM), without a hit: at the top dose activity change, positive = activation, most hits filed as activators; 210,000 compounds, 2.8% hits; AID 1458; also: % of control where 0% means no effect; nearly all actives have a fitted effect of over 55% in size
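HEK293 cells carry an SMN2 minigene-luciferase reporter in which exon 7 inclusion puts luciferase in frame. Cells were seeded at 2000 cells/well, attached for 10-12 hours, then exposed to compounds for 30-36 hours at 37C before ONE-Glo luminescence.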
NPC1 prom act = activators of NPC1 promoter; Huh7 NPC1 promoter luciferase reporter, 24 h; Potency, µM (doses to about 9.22 µM), for inactives: at the highest dose activation, usual class: activators; 320,000 compounds, 2.4% hits; AID 485313; also: % of control where 0% means no effect; nearly all actives have a fitted effect of over 60% in size
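Readout is luciferase luminescence, reflecting NPC1 promoter activation in stably transfected Huh7 cells after 24 h compound exposure at 37 °C in reduced-serum medium with 10% FBS.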
Luc counter = counter-screen: inhibitors of Kinase-Glo firefly luciferase; Q27757; Kinase-Glo luciferase, ATP luminescence, 8 min; 200,000 compounds, 0.28% hits; Potency, µM (doses to about 38.3 µM), for inactives: at the highest dose activity change, negative = inhibition, most hits filed as inhibitors; also: % is scaled to controls: 0 for no effect and ±100 for the full control effect; nearly all actives have a fitted effect of over 60% in size
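Recombinant Kinase-Glo luciferase, 10 uM ATP (linear range), luciferin; imidazole pH 7.2 / KCl / MgCl2 / Tween / BSA buffer; 8 min RT; luminescence.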
ELG1 genotox = inducers of genotoxicity in HEK293T ELG1-luciferase cells. HEK293T ELG1-luciferase reporter, luminescence, 16 h. Potency, µM (highest dose often 46 µM), for the others: at the top dose activity change, positive = activation, hits mostly activators. 330,000 compounds, 1.3% hits. AID 504466; also: % of control where 0% means no effect; nearly all actives have a fitted effect of over 60% in size
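ELG1-luciferase HEK293T cells, 2,000/well; compound pinned in; 16 hr, 37 °C, 5% CO2; ONE-Glo, 30 min RT; luminescence on CCD imager.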
Rab9 prom act = activators of Rab9 promoter. Huh7 Rab9 promoter-luciferase reporter, luminescence, 24 h. Potency, µM (series often up to 9.22 µM), inactives show top-dose activation, negative = inhibition, usual class: activators. 320,000 compounds, 2.8% hits. AID 485297; also: % of control where 0% means no effect; nearly all actives have a fitted effect of over 60% in size
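Quantitative HTS format; Huh7 Rab9-luciferase reporter cells (1500/well) receive compound 2 h post-plating, incubate 24 h at 37 °C, then get luciferase reagent for 10 min before luminescence reading.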
* hit, by the source's call; ? = inconclusive; nt = not tested or not shown; ! = repeats disagree; [ ] = remark or other dose. Calls follow the shape of the dose curve; as a rule, active = well fitted curve in the direction sought with a large enough effect; inconclusive = small, poorly fitted or top-dose-only effect, or another doubt; inactive = no such curve, though single readings can be large; an effect the other way counts as inactive or inconclusive. Potency is read from the fitted curve at half-maximal effect.

SMILES	FLuc modulator	SMN2 splice enh	NPC1 prom act	Luc counter	ELG1 genotox	Rab9 prom act
COc1ccccc1C(=O)Nc1ccc(C(=O)OCc2cc(=O)n3c4c(sc3n2)CCCC4)cc1	-7.7%	nt	nt	nt	nt	nt
COc1ccc(OC)c(NC(=O)c2cc(S(=O)(=O)NCCc3ccc(Cl)cc3)ccc2F)c1	1.6%	nt	nt	nt	nt	nt
CCc1nnc(NC(=O)CSc2nc(-c3ccc(OC)cc3)ns2)s1	1.69µM*	?	19.3%	1.0%	?	?
Cc1ccc(S(=O)(=O)NC(=O)c2ccc(-c3ccc(-c4ccccc4)cc3)o2)c(C)c1	5.6%	4.1%	0.2%	-0.4%	2.6%	-0.3%
COc1cc(C=O)ccc1OCC(=O)Nc1cccc(S(=O)(=O)N(C)c2ccccc2)c1	-18.3%	nt	-2.4%	nt	0.6%	-0.1%
Cc1nc2ccc([N+](=O)[O-])cc2c(=O)n1Cc1ccc(Br)cc1	6.0%	nt	-1.7%	nt	-6.8%	-1.4%
CCn1ccnc1CN(C)C(=O)c1cc(COc2ccccc2SC)on1	12µM*	nt	?	nt	?	2.82µM*
COc1cc(OC)cc(C(=O)Nc2nnc(NC(=S)Nc3ccccc3)s2)c1	-0.8%	12.1%	-2.0%	1.8%	-5.4%	-2.3%
Cc1ccc(OCCN2C(=O)c3ccccc3C2=O)c([N+](=O)[O-])c1	21.3µM*	-25.2%	13.5%	-4.0%	7.1%	25.9%
COc1cc(/C=C2/C(=O)NN(c3ccc(Cl)cc3)C2=O)cc(Br)c1O	26.9µM*	nt	1.1%	nt	-4.4%	0.0%
Cc1ccc(-n2c(C)cc(C(=O)COC(=O)c3ccc[nH]c3=O)c2C)cc1C	6.01µM*	7.08µM*	?	-5.2%	?	?
Cc1ccc(C(=O)OCc2nc3ccccc3s2)o1	15.1µM*	nt	0.6%	nt	?	?
Cc1ccc(C(=O)CNc2ccc(C)c(Cl)c2)cc1	?	2.2%	12.8%	-2.3%	?	10.1%
O=C(c1ccc(F)cc1)n1ccc(-c2cnc(-c3ccccc3)s2)n1	?	12.6µM*	1µM*	-0.9%	0.82µM*	0.708µM*
O=C(O)c1ccc(-c2ccc(-c3ccccc3)cc2)o1	nt	nt	nt	1.4%[39.9 µM]	nt	nt
CCCOC(=O)c1ccc(OCC(O)Cn2c(C)nc3ccccc32)cc1 (stereo unspecified)	2.8%	-88.0%	-21.8%	0.8%	10.3µM*	-30.8%
O=[N+]([O-])c1ccccc1-c1ccc(C(=S)N2CCCCC2)o1	8.49µM*	nt	2µM*	nt	?	3.16µM*
O=C(Nc1ccc2c(c1)OCCO2)c1ccc2ccccc2n1	2.13µM*	11.2µM*	0.1%	-3.5%	?	4.47µM*
c1ccc(SCc2nc3ccccc3[nH]2)cc1	12µM*	?	2.51µM*	-9.3%	?	2.24µM*
Cc1cccc2c1-c1sc(C(=O)N3CCCCC3)cc1CO2	13.5µM*	nt	3.55µM*	nt	?	3.98µM*
COc1c(/C=N/NC(=O)c2ccccc2O)c(CCN(C)C(C)=O)cc2c1OCO2	19µM*	52.8%	-1.4%	-4.2%	0.5%	6.3%
COC(=O)Nc1nc2ccc(C(=O)c3ccc(F)cc3)cc2[nH]1	3.2%	nt	-20.4%	nt	nt	-20.0%
CC(=O)c1cccc(NC(=O)Nc2ccc3c(c2)N(C)C(=O)CS3)c1	15.1µM*	-19.2%	1.0%	1.4%	-31.3%	-10.0%
COC(=O)c1c(C)[nH]c(C=O)c1-c1ccccc1	13.5µM*	nt	27.1%	nt	?	?
COc1cccc(C2Nc3ccccc3C(=O)N2c2ccc(F)cc2)c1O (stereo unspecified)	-10.3%	nt	?	nt	?	?
SMILES	FLuc modulator	SMN2 splice enh	NPC1 prom act	Luc counter	ELG1 genotox	Rab9 prom act
COc1ccc([C@@H](Nc2ncccn2)c2cc3c(cc2O)OCO3)cc1	nt	2.1%[9.22 µM]	nt	-8.9%[7.66 µM]	nt	nt
CCc1ccc(-c2cc(C(=O)N3N=C(C(F)F)CC3(O)C(F)F)c3ccccc3n2)cc1 (stereo unspecified)	5.36µM*	9.4%	20.6%	-3.5%	0.1%	28.1%
Cc1nc2cc(OCc3cc(C(=O)NC(C)c4cnn(C)c4)no3)ccc2s1 (stereo unspecified)	16.9µM*	nt	12.5%	nt	-4.3%	26.8%
CC(=O)c1cccc(NC(=O)c2noc3c2CCCC3)c1	10.7µM*	2.82µM*	nt	nt	nt	nt
COc1cccc(-c2nc(SCc3cc(=O)c4ccc(C)c(C)c4[nH]3)n[nH]2)c1	-0.7%	nt	nt	nt	nt	nt
CCc1ccc(NC(=O)c2ccc3ncsc3c2)cc1	2.69µM*	8.91µM*	1.41µM*	1.0%	?	3.55µM*
Cc1ccc2nc(-c3ccc(Cl)c(NC(=O)c4ccc(Br)o4)c3)oc2c1	?	-8.1%	nt	nt	nt	nt
CCOC(=O)Cc1csc(NC(=S)NC(=O)c2ccc(Cl)cc2)n1	12µM*	-0.9%	-6.7%	-2.8%	0.0%	-10.0%
CCOC(=O)CC(=O)Nc1nc2ccccc2s1	-15.7%	2.7%	0.6%	-2.9%	?	3.7%
CCn1c(=N)c(C(=O)NC2CCCC2)cc2c(=O)n3cc(C)ccc3nc21	2.9%	2.5%	nt	nt	nt	nt
NNC(=O)c1ccc[n+](CCc2ccccc2)c1	nt	-5.7%[9.22 µM]	nt	-0.5%[7.66 µM]	nt	nt
Cc1ccc(NC2CCCN(C(=O)c3cccc(-c4ncc[nH]4)c3)C2)cc1C (stereo unspecified)	-3.3%	nt	-15.5%	nt	-1.5%	2.9%
Cc1nonc1CN(C)C(=O)c1cc(COc2ccc(F)cc2Cl)on1	?	nt	27.5%	nt	9.2%	19.1%
O=C(NC(=O)c1ccccc1)Nc1ccccc1	?	nt	0.447µM*	nt	?	0.631µM*
CCCN1CCC(=O)N([C@H](CSc2ccccc2)c2ccccc2)CC1	?	nt	?	nt	13.8%	?
CN1C(=O)[C@H]2[C@@H](/C=C/c3ccccc3)N3C(=O)CN(Cc4ccccn4)C(=O)[C@@]3(C)[C@H]2C1=O	4.6%	nt	0.0%	nt	-0.1%	-3.4%
CCN(C(=O)CSc1nnnn1-c1ccccc1)C1CCS(=O)(=O)C1 (stereo unspecified)	-1.6%	9.7%	0.0%	3.6%	4.4%	-0.1%
Cc1[nH]n2c(=O)cc(-c3ccc(Cl)cc3)nc2c1-c1ccccc1	?	-60.8%	nt	nt	nt	nt
COc1ccc(C(=O)Oc2ccc3ccc(=O)oc3c2)cc1	2.69µM*	nt	-1.8%	nt	-3.8%	-0.5%
CCCOc1ccccc1C(=O)Nc1ccc(-c2nc3ccc(C)cc3s2)cc1	4.78µM*	12.6µM*	nt	nt	nt	nt
COc1ccccc1-c1ccc(SCc2ccccc2F)nn1	13.5µM*	27.6%	27.3%	1.7%	18.2%	?
NC(=S)NN=C(Cc1ccccc1)Cc1ccccc1	1.9%	-49.3%	-1.5%	1.4%	-18.7%	-9.1%

Screens (PubChem)
